Screens deposited in PubChem BioAssay by National Center for Advancing Translational Sciences (NCATS).
Sampled rows, rich in hits. Any-hit rate of the full collection: about 4.6%.
D1 agonist = human D1 receptor agonism; 1% of 360,000 active; HEK293 T-REx D1 cells, calcium flux, agonist mode; activation, % at 2 µM; AID 504660
Target sequence (P21728 whole entry, looked up): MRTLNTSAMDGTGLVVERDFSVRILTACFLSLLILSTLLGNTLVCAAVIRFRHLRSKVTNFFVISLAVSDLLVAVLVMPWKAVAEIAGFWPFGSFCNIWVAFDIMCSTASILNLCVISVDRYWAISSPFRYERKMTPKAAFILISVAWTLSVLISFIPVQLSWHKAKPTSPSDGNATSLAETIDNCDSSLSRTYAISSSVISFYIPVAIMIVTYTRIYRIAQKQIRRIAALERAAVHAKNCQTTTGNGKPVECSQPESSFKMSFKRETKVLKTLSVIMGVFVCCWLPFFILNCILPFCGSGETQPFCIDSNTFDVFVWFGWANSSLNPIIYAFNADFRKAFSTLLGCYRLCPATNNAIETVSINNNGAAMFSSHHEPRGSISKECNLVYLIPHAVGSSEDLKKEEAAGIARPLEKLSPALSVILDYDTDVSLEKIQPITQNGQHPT
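Tetracycline-induced HEK293 TREx D1 cells, force-coupled to calcium signalling, were dye-loaded with a no-wash calcium kit. Compound was pin-added after a 10 s baseline. Fluorescence was read kinetically at 1 cycle/s for 180 s, with calcium rises flagged as agonism.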
D1 potentiator = potentiators of human D1 dopamine receptor; AID 504651; 0.036% of 360,000 active; P21728; HEK293 TREx D1 cells, calcium flux, dopamine EC20 potentiation; potentiation, % at 10 µM; in the data active means potentiation above about 30%
TRHR PAM = allosterically enhances the human TRH receptor. P34981. TRHR cells, fluo-8 calcium fluorescence, EC20 TRH enhancement. enhancement, % at 2 µM. 0.66% of 360,000 active; in the data active means enhancement above about 30%
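TRHR-expressing cells loaded with fluo-8 calcium dye were read kinetically (ex 480/em 530) during compound addition, then stimulated with an EC20 of TRH (10 nM final). Enhancement of the Gq-mediated intracellular calcium response was scored.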
D1 antagonist = antagonists of human D1 dopamine receptor; P21728; HEK293 TREx D1 cells, calcium flux, dopamine EC80; stronger effect = lower value; activity change, negative = inhibition, % at 10 µM; 3.2% of 360,000 active; AID 504652; in the data active means activity change below about -30%
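Allosteric or orthosteric antagonism assessed as attenuation of the calcium response to EC80 dopamine, added 180 s after compound, in induced HEK293 Trex D1 cells loaded with no-wash calcium dye.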
TRHR ag = agonists of human TRH receptor | 0.18% of 360,000 active | TRHR cells, calcium flux fluo-8, FDSS agonist mode | activation, % at 2 µM | P34981
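Steps: seed TRHR cells overnight; add fluo-8 no-wash Ca dye, RT 30 min–1.5 h; record 10 s baseline; pin-transfer compounds; monitor fluorescence 1 cycle/s for the agonist window. Calcium increases flag candidate agonists.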
Hits are given with their value; i = inactive; nt = not tested or not shown. Unless noted, no stated cut-off is given here; in the data, active means activation above about 30%; inactive means the rest.

SMILES | D1 agonist | D1 potentiator | TRHR PAM | D1 antagonist | TRHR ag
COc1ccc2ncc3c(-c4ccc(C)c(C)c4)nn(CC(=O)Nc4ccccc4)c3c2c1 | i | i | i | i | i
Cc1oc(-c2ccc(Cl)cc2)nc1CN1CCC(C(=O)NCCCN2CCCC2=O)CC1 | i | i | i | i | i
Clc1cccc2c1Sc1ccccc1CC2N1CCNCC1 (stereo not given) | 56.7 | i | i | -77.9 | i
Cc1cc2c(s1)c1cnn(Cc3ccccc3C)c(=O)c1n2C | i | i | i | i | i
CCOC(=O)c1c(Oc2ccc(C(=O)OC)cc2)nnc(-c2ccccc2)c1-c1ccccc1 | i | i | i | i | i
Cc1n[nH]c(=S)n1/N=C/c1cccc(OCc2ccccc2)c1 | i | i | i | i | i
CCOC(=O)CSc1nc2ccc(NC(=O)COc3ccccc3)cc2s1 | i | i | i | -36 | i
COc1cc(CNn2cnnc2)ccc1OCC(=O)NC(C)(C)C | i | i | i | -79 | i
Cc1ccc(N(C)C(=O)C2CCN(S(=O)(=O)c3ccc4c(c3)oc(=O)n4C)CC2)cc1 | i | i | i | i | i
CCc1nnc(SC(CC)C(=O)Nc2cccc(OC)c2)c2cc3oc(C)cc3n12 (stereo not given) | i | i | i | i | i
Cc1cc(C)n(-c2nc(C)c(C)c(=O)n2CC(=O)Nc2cccc([N+](=O)[O-])c2)n1 | i | i | i | nt | i
COc1ccc(C(NC(=O)C2CCCCC2)c2c(O)ccc3ccccc23)cc1 (stereo not given) | i | i | i | -46 | i
CCS(=O)(=O)N1CC(=O)N(c2cccc(Cl)c2)C(C)(C(=O)NC2CCCCCC2)C1 (stereo not given) | i | i | i | i | i
COc1ccccc1/C=C/C(=O)/C=C/c1ccccc1O | i | i | i | -34 | i
CSc1cc2c(s1)c1cnn(Cc3ccccc3F)c(=O)c1n2C | i | 38 | i | i | i
CCC(=O)Nc1ccc(C)cc1-c1nc2ccccc2n(C(C)C(=O)Nc2ccccc2CC)c1=O (stereo not given) | i | i | i | i | i
CSc1ccc(C(=O)N2CCC(CCC(=O)NC3CC3)CC2)cc1 | i | i | i | i | i
CC(C)c1ccc(S(=O)(=O)N2CCN(C(=O)c3cccc(F)c3)CC2)cc1 | i | i | i | -67.8 | i
CCCCOc1ccc(C(=O)NNC(=O)C2C3CCC(C3)C2C(=O)O)cc1 (stereo not given) | i | i | i | i | i
CCOc1ccc(CCNC(=O)c2cccc(-n3cnnn3)c2)cc1OCC | i | i | i | -31 | i
Cc1ccc(OCC(=O)O/N=C(\N)c2ccncc2)c(C)c1 | i | nt | i | -31 | i
CC(C)Oc1cccc(C(=O)Nc2ccc(-c3nc4cc(Cl)cc(Cl)c4o3)cc2)c1 | i | i | i | i | i
CCn1c(/C=C/c2ccccc2)nc2ccccc21 | i | i | i | -39 | i
CCn1cc(CN2CCCC(CO)(Cc3ccc(F)cc3)C2)c2ccccc21 (stereo not given) | 31 | i | i | i | i
CCN(CC)CCCOc1ccc(C)cc1Br | i | i | i | -38 | i
SMILES | D1 agonist | D1 potentiator | TRHR PAM | D1 antagonist | TRHR ag
CCOc1ccc(/C=C/C(=O)Nc2ccc(C(N)=O)cc2)cc1OC | i | i | i | i | i
Cc1cc(C(=O)N2CCCC(N3CCN(Cc4ccc5c(c4)OCO5)CC3)C2)n[nH]1 (stereo not given) | i | i | i | i | i
COc1ccccc1CNC(=O)CCC1N=C2c3ccccc3N=C(SCC(N)=O)N2C1=O (stereo not given) | i | i | i | -37 | i
N#Cc1ccc2[nH]c(CO)c(-c3ccccc3)c2c1 | i | i | i | -40 | i
Cc1ccccc1C(=O)Nc1ccc(N2CCN(C)CC2)nc1 | i | i | i | i | i
COc1ccc(S(=O)(=O)N(CC(=O)NC(C)c2ccccc2)c2ccc(C)cc2)cc1OC (stereo not given) | i | i | i | i | i
CCOCc1c(C(=O)NCc2ccccc2CN2CCCC2)oc2ccccc12 | i | i | i | -30 | i
CCN(c1cccc(C)c1)S(=O)(=O)c1ccc2[nH]cc(C(=O)NCCCOC)c(=O)c2c1 | i | i | i | i | i
CCOC(=O)N1CCN(C(=O)COc2cccc3c2CCN(Cc2ccccc2F)C3=O)CC1 | i | i | i | -31 | i
O=C(c1ccccc1Cl)N1CCNCC1 | i | i | i | i | i
CCOC(=O)c1c(NC(=O)COC(=O)C2CCC2)sc(C(=O)N(C)C)c1C | i | i | i | -45.7 | i
